Reference: PubChem BioAssay (EPA / NIEHS)
Results filed as inconclusive are left out. The source made the active and inactive calls. How the source made its calls, unless noted: active means hit-call score of the fitted dose curve at least 0.9, where 1 is the maximum; inactive means score below 0.9.

Assays:
[1] = read-out: Monocyte Chemoattractant Protein-1 (MCP1), CCL2 (gene 6347); test: BSK_SAg_MCP1: BioMAP Diversity Plus: SAg Assay for Monocyte Chemoattractant Protein-1 (MCP1) Biomarker Activity (AID 2283090); conditions: primary human HUVEC with PBMC; actives raise or lower the signal
Method in brief: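 MCP-1 levels in the endothelial–PBMC SAg co-culture were quantified by ELISA at 24 h post-dosing; both increases and decreases versus DMSO scored. Cytotoxicity monitored by SRB total protein in parallel cultures.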

[2] = read-out: E-selectin (Homo sapiens) (UniProt P16581); test: BSK_SAg_Eselectin: BioMAP Diversity Plus: SAg Assay for Eselectin Biomarker Activity (AID 2283091); conditions: primary human HUVEC with PBMC; actives raise or lower the signal
Method in brief: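 Endpoint values derive from bidirectional fitting relative to DMSO, using ELISA-measured E-selectin in a human vascular co-culture (umbilical vein endothelium plus PBMC) sampled 24 h after dosing.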

[3] = read-out: Monokine induced gamma interferon (MIG), CXCL9 (gene 4283); test: BSK_SAg_MIG: BioMAP Diversity Plus: SAg Assay for Monokine induced gamma interferon (MIG) Biomarker Activity (AID 2283092); conditions: primary human HUVEC with PBMC; actives raise or lower the signal
Method in brief: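 ELISA readout of MIG/CXCL9; primary human umbilical vein endothelial cells co-cultured with peripheral blood mononuclear cells; 24 h post-dose; gain/loss fit vs DMSO baseline.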

[4] = BSK_SAg_PBMCCytotoxicity: PBMC Cytotoxicity Assessment in the BioMAP Diversity Plus: SAg Assay (AID 2283093); conditions: primary human HUVEC with PBMC;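 further: PBMC viability measured as Alamar Blue reduction fluorescence at 546/580 nm; fitted both ways against DMSO so a hit may be loss or gain of signal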;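 on AC50: PBMC superantigen activated with SEB plus TSST-1 one hour after compound addition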
Method in brief: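 HUVEC/PBMC co-culture; PBMC exposed to chemical 1 h before SEB and TSST-1 activation (20 ng/mL each), incubated 90 h, then Alamar Blue 6 h, fluorescence 546/580 nm. Bidirectional fit versus DMSO baseline.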

[5] = BSK_SAg_Proliferation: Cell Proliferation Assessment in the BioMAP Diversity Plus: SAg Assay (AID 2283095); conditions: primary human HUVEC with PBMC;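 further: relative cell number as total protein by SRB absorbance in sub-confluent culture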
Method in brief: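 Cells (endothelium plus PBMC, human primary) were dosed with chemical, cultured 96 h, fixed in 10% TCA and stained with 0.1% SRB. Absorbance at 560 nm gave relative protein, fitted bidirectionally relative to DMSO.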

[6] = BSK_SAg_SRB: Viability Assessment in the BioMAP Diversity Plus: SAg Assay (AID 2283096); conditions: primary human HUVEC with PBMC;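 further: cells read one day after compound addition; hits may be either gain or loss of signal compared with DMSO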
Method in brief: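 Human umbilical vein endothelial cells co-cultured with PBMC, read 24 h after compound dosing. Total protein measured by sulforhodamine B staining (0.1% SRB after 10% TCA fixation, absorbance 560 nm); bidirectional fit versus DMSO baseline.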

[7] = target: human CYP1A1, CYP1A1 (gene 1543) (UniProt P04798); test: NVS_ADME_hCYP1A1: NovaScreen (NVS) CYP450-related Enzyme Activity (ADME) Assay for human CYP1A1 (AID 2283100; active means hit-call score of the fitted dose curve at least 0.9, where 1 is the maximum)
Method in brief: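 Inhibition of recombinant CYP1A1 turnover was assessed fluorometrically in a biochemical format 1 h after compound exposure. Testing began at 10 uM in duplicate and progressed to concentration series reaching 20 uM, with on-plate positive and negative controls.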

[8] = target: human CYP19A1, CYP19A1 (gene 1588) (UniProt P11511); test: NVS_ADME_hCYP19A1: NovaScreen (NVS) CYP450-related Enzyme Activity (ADME) Assay for human CYP19A1 (AID 2283098; active means hit-call score of the fitted dose curve at least 0.9, where 1 is the maximum)
Method in brief: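 Recombinant enzyme in a cell-free format, read 0.5 h after dosing by fluorescence from a fluorogenic substrate. Loss of signal was fitted against acetonitrile as baseline. Primary screen in duplicate at 10 uM, actives then tested in concentration series.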

Measured: AC50

E-selectin (Homo sapiens), sequence (P16581 whole entry, looked up): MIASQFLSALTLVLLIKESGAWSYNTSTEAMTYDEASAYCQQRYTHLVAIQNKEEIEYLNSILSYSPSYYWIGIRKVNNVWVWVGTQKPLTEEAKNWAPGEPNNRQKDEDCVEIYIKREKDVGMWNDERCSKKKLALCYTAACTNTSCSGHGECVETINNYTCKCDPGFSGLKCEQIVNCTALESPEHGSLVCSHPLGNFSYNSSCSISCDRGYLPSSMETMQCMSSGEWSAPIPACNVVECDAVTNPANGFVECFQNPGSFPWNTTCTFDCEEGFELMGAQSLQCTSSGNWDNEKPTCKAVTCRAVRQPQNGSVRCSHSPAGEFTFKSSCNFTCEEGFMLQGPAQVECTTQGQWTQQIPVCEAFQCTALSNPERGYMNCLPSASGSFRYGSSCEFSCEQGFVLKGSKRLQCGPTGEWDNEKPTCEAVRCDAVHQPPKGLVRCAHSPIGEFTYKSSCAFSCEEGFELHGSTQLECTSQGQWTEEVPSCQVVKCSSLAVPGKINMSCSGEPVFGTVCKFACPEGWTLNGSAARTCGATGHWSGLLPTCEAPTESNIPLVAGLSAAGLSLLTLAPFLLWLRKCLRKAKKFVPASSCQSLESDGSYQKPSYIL
human CYP1A1, CYP1A1 (gene 1543), sequence (P04798 whole entry, looked up): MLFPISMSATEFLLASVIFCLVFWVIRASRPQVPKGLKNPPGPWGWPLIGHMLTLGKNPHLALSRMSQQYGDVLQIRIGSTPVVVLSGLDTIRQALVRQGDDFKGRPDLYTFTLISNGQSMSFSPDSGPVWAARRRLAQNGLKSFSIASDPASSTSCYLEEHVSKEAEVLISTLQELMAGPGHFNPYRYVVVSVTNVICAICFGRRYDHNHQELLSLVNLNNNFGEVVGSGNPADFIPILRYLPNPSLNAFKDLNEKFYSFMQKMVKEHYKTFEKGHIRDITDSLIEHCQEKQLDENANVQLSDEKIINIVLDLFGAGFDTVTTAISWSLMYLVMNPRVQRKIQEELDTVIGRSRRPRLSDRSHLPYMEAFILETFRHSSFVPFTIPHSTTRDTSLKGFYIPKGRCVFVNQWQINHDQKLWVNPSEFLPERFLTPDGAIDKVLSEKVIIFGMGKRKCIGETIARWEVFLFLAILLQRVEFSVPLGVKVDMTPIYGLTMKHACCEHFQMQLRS
human CYP19A1, CYP19A1 (gene 1588), sequence (P11511 whole entry, looked up): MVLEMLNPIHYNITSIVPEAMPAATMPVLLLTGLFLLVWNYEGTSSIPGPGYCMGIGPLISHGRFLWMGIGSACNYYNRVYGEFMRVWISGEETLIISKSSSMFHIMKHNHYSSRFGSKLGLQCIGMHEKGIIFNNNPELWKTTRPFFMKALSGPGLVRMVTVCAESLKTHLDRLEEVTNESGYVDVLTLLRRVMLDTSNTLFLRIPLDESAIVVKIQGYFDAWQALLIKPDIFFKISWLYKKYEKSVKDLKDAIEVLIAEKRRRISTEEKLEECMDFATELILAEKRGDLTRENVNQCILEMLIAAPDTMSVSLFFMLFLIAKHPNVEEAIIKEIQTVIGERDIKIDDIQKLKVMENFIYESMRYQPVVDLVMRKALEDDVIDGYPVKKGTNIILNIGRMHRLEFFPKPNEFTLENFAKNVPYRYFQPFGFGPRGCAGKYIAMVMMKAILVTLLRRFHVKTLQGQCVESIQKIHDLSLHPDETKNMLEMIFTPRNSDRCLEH

CC(C)(C)c1cc(C(C)(C)C)c(O)c(C(C)(C)C)c1
not listed: [7] | [8]
inactive: all other assays above

CCc1ccc(CCOc2ccc(CC3SC(=O)NC3=O)cc2)nc1 (stereo unspecified)
active: [5] 7.06 µM
not listed: [7] | [8]
inactive: all other assays above

CC(C)(C)c1ccc(O)c(C(C)(C)C)c1
active: [1] 23.6 µM | [2] 11.9 µM | [3] 28.7 µM | [4] 12.9 µM | [5] 10.8 µM | [6] 16.6 µM

Nc1cccc2c(N)cccc12
active: [4] 13.7 µM | [5] 17.5 µM
not listed: [8]
inactive: all other assays above

CCCCCCCCCCCCCC[N+](C)(C)C
active: [1] 3.66 µM | [2] 3.2 µM | [3] 7.11 µM | [4] 4.69 µM | [5] 0.539 µM | [6] 3.15 µM

CN1CCN(c2ccccc2/C=C2\SCCN(c3ccc(Cl)c(Cl)c3)C2=O)CC1
active: [1] 23 µM | [4] 14.4 µM | [5] 6.38 µM | [6] 5.22 µM
inactive: [2] | [3]

CCCCCCCCC(=O)O
not listed: [7] | [8]
inactive: all other assays above

Cc1cc(CCN2CCN(c3nsc4ccccc34)CC2)cc2c1NC(=O)CC2(C)C
inactive: [8] | [7]
active: [1] 11.3 µM | [2] 11.8 µM | [3] 17.3 µM | [4] 13 µM | [5] 8.05 µM | [6] 33.9 µM
